# Rab7 wt GTP bind: modulators of GTP binding to Rab7, primary screen, biochemical, wildtype, multiplex bead flow cytometry | Rab7 GTPase wild type (dog), Bodipy-FL-GTP binding | GST-Rab7 beads, fluorescent GTP binding; actives lie on both sides; untreated = 100%, excess cold GTP = 0% | GTP binding activity (percent of control), % at 10 µM | 190,000 tested, 0.055% active;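 active means fluorescent GTP binding to Rab7 beads changed by at least 20 points from the 100% baseline, either direction, mostly lower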;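 further: median green fluorescence of bound Bodipy-FL-GTP per Rab7 bead population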
# Rac1 wt modul: wildtype Rac1 GTP binding modulators, primary screen, biochemical, GST-Rac1 beads, flow cytometry, multiplex. fluorescent GTP binding; actives lie on both sides; 0 = cold GTP competed, 100 = untreated. 190,000 tested, 0.27% active. GTP binding activity (% of control), % at 10 µM;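 active means GTP binding activity at least 20 points away from the 100% control level, either lower or higher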
# HRas wt GTP: modulators of GTP binding to HRas wildtype, primary screen, biochemical, bead-based flow cytometry, multiplex; GST-Ras wt beads, Bodipy-FL-GTP binding; actives lie on both sides; 190,000 tested, 0.14% active; GTP binding activity, % at 10 µM;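 active means GTP binding activity at least 20% away from the 100% baseline, either lowered as inhibitor or raised as activator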;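 further: 0% = unlabeled GTP competition control and 100% = no-compound control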
# Target sequence (P01112 whole entry, looked up): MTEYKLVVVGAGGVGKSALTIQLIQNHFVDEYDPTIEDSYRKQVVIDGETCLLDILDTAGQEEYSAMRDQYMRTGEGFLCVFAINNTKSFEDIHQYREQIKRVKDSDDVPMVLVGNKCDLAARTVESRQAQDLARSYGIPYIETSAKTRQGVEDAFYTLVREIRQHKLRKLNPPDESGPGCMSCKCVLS
# Cdc42 wt: modulators of GTP binding to wildtype Cdc42, primary screen, biochemical, multiplex bead flow cytometry, Bodipy-GTP; percent activity (GTP binding), % at 10 µM; GST-Cdc42 beads; actives lie on both sides; Cell division control protein 42 homolog (Homo sapiens), P60953; AID 761, 2007; 190,000 tested, 0.2% active;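 active means percent activity GTP binding at least 20 points away from the 100% baseline, either down as inhibitor or up as activator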;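 further: median bead fluorescence of bound Bodipy-FL-GTP at 100 nM; 0% = excess unlabeled GTP control and 100% = no compound control; below 100% means less GTP binding so inhibitor and above means activator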
# Target sequence (P60953 whole entry, looked up): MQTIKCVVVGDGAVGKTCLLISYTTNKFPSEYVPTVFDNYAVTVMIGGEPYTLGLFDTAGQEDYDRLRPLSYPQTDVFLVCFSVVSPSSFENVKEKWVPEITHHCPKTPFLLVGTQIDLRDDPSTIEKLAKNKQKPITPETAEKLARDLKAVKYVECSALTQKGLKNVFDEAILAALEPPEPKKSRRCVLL
# Rab2 wt GTP: modulators of GTP binding to Rab2A wildtype, primary screen, biochemical, dog, bead-based flow cytometry, multiplex | Ras-related protein Rab-2A (Canis lupus familiaris), P61105 | GTP binding activity, % at 10 µM | AID 760, 2007 | 190,000 tested, 0.19% active | GST-Rab2 wt beads, Bodipy-GTP binding;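 active means GTP binding activity at least 20 points away from 100%, either lowered or raised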;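 further: 0% = beads with excess unlabeled GTP and 100% = no-compound control corrected for plate trend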
# Rac1 mut GTP: GTP binding modulators of activated mutant Rac1, primary screen, biochemical, bead-based flow cytometry, multiplex, fluorescent GTP | Ras-related C3 botulinum toxin substrate 1 (Homo sapiens), P63000 | GST-Rac1 activated beads; actives lie on both sides; 100% means binding = to untreated wells | percent activity (GTP binding), % at 10 µM | 190,000 tested, 0.11% active | AID 764, 2007;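 active means GTP binding at least 20 percentage points away from the 100% baseline, in either direction, so actives lie on both sides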
# The depositor's hits bear a star; [ ] = remark or other dose. In the library only some 0.37% were active in any assay of this set; here they are far more common.
SMILES,Rab7 wt GTP bind,Rac1 wt modul,HRas wt GTP,Cdc42 wt,Rab2 wt GTP,Rac1 mut GTP
C/C(CCc1ccc2c(c1)OCO2)=N\N=C1\NC(=O)CC(C(=O)Nc2ccccc2F)S1 (stereo not given),97,97,100,96,97,99
Cc1ccc(/C(N)=N/OC(=O)CCC2CCCCC2)cc1,96,133*[activator],109,102,114,107
COc1ccc(-c2cc(-c3ccccc3)c(C#N)c(=S)[nH]2)cc1,95,85,82,79*,85,80
CCOc1ccc(Nc2nnc(Cc3ccc(OC)cc3)c(=O)[nH]2)cc1,94,101,98,98,96,96
O=C(C#Cc1cccc([N+](=O)[O-])c1)c1ccccc1,92,89,85,78*,87,78*
COc1ccc(-n2cccc2/C=C2/NC(=O)N(c3cccc(Cl)c3)C2=O)cc1,104,102,100,101,100,100
CN(C)C(=O)C1CCC(=O)N1Cc1cccs1 (stereo not given),92,95,99,95,98,95
CCN(CC)c1ccc2c(c1)oc(=O)c1c(Cl)cc(=O)oc12,93,87,89,88,89,78*
O=C(O)c1cccc(S(=O)(=O)Nc2ccccc2Cl)c1,99,97,98,101,97,98
Oc1ccccc1CNc1ccc(OC(F)(F)F)cc1,102,98,98,95,96,94
Cn1nc(C(=O)Nc2cccnc2)c2ccccc2c1=O,92,85,74*,73*,69*,86
O=C(COC(=O)CSc1ccc2ccccc2c1Br)NC1CC1,94,99,96,99,97,95
O=C(Nc1ccc(S(=O)(=O)N2CCCc3ccccc32)cc1)C1CCCO1 (stereo not given),103,120*[activator],110,117,111,102
COc1ccc(-c2c3c(nc4sc5c(=O)[nH]c(C)nc5c24)CCC3)cc1,87,76*,81,81,76*,89
COc1ccc(/C=N/n2c(N)c(S(=O)(=O)c3cccs3)c3nc4ccccc4nc32)cc1OC,75*,57*,56*,61*,49*,74*
CCOc1cccc(NC(=O)c2cccc(F)c2)c1,96,98,95,92,93,94
Cc1oc2c(O)c(O)ccc2c(=O)c1-c1cnn(-c2ccccc2)c1,101,97,99,100,101,95
CCCc1nc2c(=O)n(C)c(=O)nc-2n(C)n1,99,94,89,74*,89,84
COc1cc(-c2nnc(CSc3nnc(Nc4ccc(Oc5ccccc5)cc4)s3)o2)cc(OC)c1OC,94,96,93,98,91,95
N#Cc1c(Nc2ccccc2)c(/C=N/N=C/c2ccccc2)c[nH]c1=O,81,75*,76*,81,81,88
Cc1nnc2ccc(-c3cccc(NC(=O)c4ccc(Br)o4)c3)nn12,91,79*,86,88,86,90
CCCc1cc(N2CCN(C(=O)c3ccco3)CC2)n2c(nc3ccccc32)c1C#N,84,84,81,87,79*,85
CCOc1cc(C(=O)Nc2ccc(NC(C)=O)cc2)ccc1OCC(=O)N1CCCCC1,99,104,100,102,99,99
O=C(Oc1ccc(C(=S)N2CCOCC2)cc1Br)c1cc(Cl)ccc1Cl,98,99,98,97,96,95
CCOC(=O)N1CCN(C(=O)CSc2ccc3nnc(-c4cccnc4)n3n2)CC1,99,97,95,98,96,96
SMILES,Rab7 wt GTP bind,Rac1 wt modul,HRas wt GTP,Cdc42 wt,Rab2 wt GTP,Rac1 mut GTP
CCOc1ccc(C2C(C(=O)O)CCC(=O)N2C2CCCCC2)cc1 (stereo not given),74*,71*,72*,72*,73*,73*
COc1cccc(/C=N/NC(=O)C(C)Sc2ccccc2)c1 (stereo not given),99,97,97,94,94,94
CCC(CC)C(=O)c1c[nH]c(C(=O)N2CCN(c3ccccc3)CC2)c1,93,99,97,97,96,95
CCOc1ccc2nc(SCc3ccc(CC(=O)O)cc3)c(C#N)cc2c1,88,82,84,71*,74*,76*
COc1ccc(CC2(CO)CCN(S(=O)(=O)c3c(C)nn(C)c3Cl)CC2)cc1,96,99,96,98,96,95
O=C(O)CCCN1C(=O)/C(=C\c2ccco2)SC1=S,100,95,96,94,97,93
Cc1cc(NS(=O)(=O)c2ccc(NC(=O)c3cc4c(=O)n5ccccc5nc4s3)cc2)nc(C)n1,104,83,82,76*,80,85
CC(C)Oc1ccc(Cc2cnc(=S)[nH]c2N)cc1,100,101,101,98,101,101
Cc1nnc2ccc(-c3cccc(NC(=O)c4ccco4)c3)nn12,77*,56*,65*,64*,63*,75*
O=C(NCc1cccnc1)c1ccc(S(=O)(=O)N2CCCCCC2)cc1,103,102,99,99,99,98
Cc1cc(C)nc(N/N=C2/CCCC/C2=C\c2ccccc2)n1,90,94,92,98,93,95
Cc1ccc(C(=O)c2ccccc2C(=O)O)c(O)c1,100,103,101,102,99,98
CC(C)Cn1c(N)c(C(=O)COC(=O)[C@@H]2CCCN2C(=O)c2cccs2)c(=O)n(C)c1=O,105,95,97,95,98,94
COc1ccccc1C(=O)NCCc1c(C)[nH]c2c(C)ccc(F)c12,101,98,99,98,99,96
Cc1oc(-c2cccs2)nc1CN1CCC(CO)(CCOc2ccccc2)CC1,97,101,96,96,99,97
C(#Cc1ccccc1)C[N+]1(CC#Cc2ccccc2)CCCC1,104,103,103,103,102,98

# Assay outcomes deposited in PubChem by NMMLSC.
